Test results as given in PubChem BioAssay (NCI).
The panel holds about 83,000 compounds, 20% with a hit somewhere; the sample as a whole holds those more often.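 Negative percent growth values reflect cell death: -40 means 40% of the cells present at the start died, and -100 means all died.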 Unmarked numbers belong to inactive results. Calls of active or inactive are those of the source. Rule for the calls: active = growth percent below 10; inactive = the rest.

Assays:
Test in all cases: NCI-60 one-dose screen, 48 h (100 = growth as untreated, 0 = no growth, -100 = all killed)
Conditions in all cases: 10 µM unless noted
T-47D breast = system: T-47D breast
BT-549 breast = system: BT-549 breast
MDA-MB-435 melanoma = system: MDA-MB-435 melanoma
SW-620 colon = system: SW-620 colon
MCF7 breast = system: MCF7 breast
HCT-116 colon = system: HCT-116 colon
HCC-2998 colon = system: HCC-2998 colon
KM12 colon = system: KM12 colon

| Compound | growth (T-47D breast) | growth (BT-549 breast) | growth (MDA-MB-435 melanoma) | growth (SW-620 colon) | growth (MCF7 breast) | growth (HCT-116 colon) | growth (HCC-2998 colon) | growth (KM12 colon) |
| --- | --- | --- | --- | --- | --- | --- | --- | --- |
| Cc1nnc(-c2ccc3c(c2)nc(/C=C/c2ccccc2)n3C2CCCCC2)o1 | 52% | 81% | 83.8% | 111% | 77.1% | 64.5% | 87.7% | 85.1% |
| C/C=C(/C)n1cnc2c(Nc3ccccn3)nc(Cl)nc21 | 93.6% | 103% | 107% | 103% | 99.9% | 104% | 103% | 109% |
| COc1cc(/C=C2\CN(S(=O)(=O)c3ccccc3)C/C(=C\c3cc(CN4CCCCC4)c(O)c(OC)c3)C2=O)cc(CN2CCCCC2)c1O | 89.2% | -39.9% (active) | -88.6% (active) | -74.5% (active) | -51.9% (active) | -67.4% (active) | -68% (active) | -87.1% (active) |
| O=C(Cc1ccc(/C=C/C(=O)c2ncc[nH]2)cc1)Nc1cc(C(F)(F)F)cc(C(F)(F)F)c1 | 80.5% | 99.7% | 60.1% | 53.5% | 7.59% (active) | 5.37% (active) | 63% | 38.5% |
| Fc1cc(Nc2ccc3c(OCCCN4CCOCC4)cccc3n2)ccc1Cl | 48.2% | 57.9% | 32% | -32.2% (active) | 14.2% | 3.61% (active) | -58.2% (active) | -21.8% (active) |
| CCNC(=O)Oc1ccc(/C(=C(/CC)Cc2ccccc2)c2ccc(OCCN3CCCC3)cc2)cc1 | 68.3% | 100% | 102% | 99.6% | 35.9% | 72.1% | 91.3% | 98% |
| COC(=O)c1c2c(c(C)[n+]([O-])c1C)C(=O)C(NCc1ccc(OC)cc1)=CC2=O | 3.48% (active) | 56% | -67.6% (active) | 6.71% (active) | -7.88% (active) | 3.89% (active) | 15.1% | 14.3% |
| CC(=O)ON1CCCC(P(=O)(OCCSC(=O)C(C)(C)C)OCCSC(=O)C(C)(C)C)C1=O (stereo not given) | 14.8% | 30.9% | 48.5% | 30.9% | 13.9% | 10.5% | 11% | 5.16% (active) |
| O=C(Cn1nnc2ccccc21)N/N=C/c1c[nH]c2ccccc12 | 37.1% | 52.4% | -15.9% (active) | 25.3% | 22% | 26.9% | 78.8% | 22.6% |
| COc1cc(C(=O)c2c(-c3ccccc3)oc3c(OC)cccc23)cc(OC)c1OC | 58.2% | -5.83% (active) | -28.9% (active) | 20.1% | 10.1% | -8.11% (active) | -4.94% (active) | 3.21% (active) |
| Cc1ccc(-c2nc(-c3cn(C)c4ncccc34)cs2)cc1 | -3.08% [100 µM] (active) | -42.1% [100 µM] (active) | -39.5% [100 µM] (active) | -11.6% [100 µM] (active) | -18% [100 µM] (active) | -73.1% [100 µM] (active) | -67.9% [100 µM] (active) | -55.5% [100 µM] (active) |
| Nc1nc(N)c2c(n1)NC(c1cccc(Nc3ccnc4cc(C(F)(F)F)ccc34)c1)CC(c1ccc(Br)cc1)=N2 (stereo not given) | 68.9% | 114% | -25.8% (active) | 31.1% | 17.3% | 16.2% | 55.1% | 28.3% |
| O=S(=O)(NCCNc1nccc(-c2c(-c3cccc(O)c3)nc3occn23)n1)c1ccc(Br)cc1 | 11.3% | 45.1% | 13.1% | 34.8% | 17.7% | 10.2% | 50.7% | 27% |
| Cc1ccc(C(=O)c2ccc(CC(=O)NN3C(=O)c4ccccc4C3=O)n2C)cc1 | 98.3% | 110% | 99.6% | 99.3% | 91.4% | 107% | 104% | 102% |
| C[C@H](C(=O)N(CCc1ccc(Cl)c(Cl)c1)Cc1cncs1)[C@@H]1CC[C@H](C[C@H](C)n2cc(CN3CCC(c4ccc(Cl)cc4)CC3)nn2)O1 | 86.6% | 95.1% | 98.3% | 97.5% | 85.8% | 92.5% | 112% | 105% |
| COc1ccc(C(=O)Cn2c(C(=O)c3ccc(OC)cc3)nc3ccccc32)cc1 | 29.9% | 31% | -50% (active) | 9.77% (active) | 16% | 12.2% | 21.5% | 24.8% |
| CC1(C)CC[C@]23CC[C@]4(C)[C@H](CC[C@@H]5[C@@]6(C)C/C(=C/c7ccncc7)C(=O)C(C)(C)[C@@H]6CC[C@]54C)[C@H]2[C@H]1OC3 | 41.5% | 99.3% | 66.6% | 61.3% | 55.3% | 50% | 93% | 68.4% |
| O=[N+]([O-])c1ccc(-c2cn3nc(-c4c[nH]c5ccccc45)sc3n2)cc1 | 64.8% | 99.5% | 107% | 99.9% | 79.5% | 90.8% | 86.1% | 83.2% |
| C=C1CC[C@@H]2C(C)(C)[C@@H](O)CC[C@@]2(C)[C@@H]1COc1ccc2ccc(=O)oc2c1 | -12.4% (active) | 72.7% | 81.5% | 99.4% | 50.2% | 76.6% | 92.3% | 70% |
| O=C(CCCCCCN1CC(=O)N2[C@H](c3ccc(Cl)cc3)c3[nH]c4ccccc4c3C[C@@H]2C1=O)NO | 25.9% | 74.7% | 43.2% | 35.4% | 48% | 24.7% | 82.3% | 80.3% |
| CN1CCN(CC(=O)Nc2ccc3ncnc(Nc4ccc(Oc5cccc(C(F)(F)F)c5)c(Cl)c4)c3c2)CC1 | 44.4% | 73.1% | -86% (active) | -68% (active) | -51.3% (active) | 6.69% (active) | -5.89% (active) | 23.5% |
| COc1cc(C2C(C(=O)OCc3ccccc3)=C(C)NC(C)=C2C(=O)OCc2ccccc2)cc(OC)c1OC | 11.9% | 34% | 27.3% | 40.3% | 10.4% | 17.1% | 52% | 19.4% |
| COc1ccc(/C=C2\CN(C(=O)C(Cl)Cl)C/C(=C\c3ccc(OC)cc3)C2=O)cc1 | 2.86% (active) | -19.3% (active) | -37.4% (active) | -41.5% (active) | -28.5% (active) | -70.2% (active) | -77% (active) | -70.3% (active) |
| COc1ccc(-c2ccc(-c3ccc(C(=N)N)nc3)s2)cc1Cl | -28.6% (active) | 77.9% | -90.3% (active) | -79.8% (active) | -70% (active) | -65.5% (active) | -43.8% (active) | -86% (active) |
| COc1ccc(/C=C/C(c2cc(OC)c(OC)c(OC)c2)n2ccnc2)cc1O (stereo not given) | 40.6% | 44.3% | -25.6% (active) | 17.4% | 17.9% | 16.7% | 77% | 29% |
| COc1ccc(Cn2cc(C(=O)N=Nc3c(O)[nH]c4c(C)cccc34)nn2)cc1 | 81% | 103% | 82% | 57.5% | 84.9% | 7.11% (active) | 101% | 95.6% |
| COC(=O)c1nc(-c2ccccc2)oc1S(=O)(=O)NCC(c1ccc(Cl)cc1)N1CCOCC1 (stereo not given) | 53.5% | 56% | 64.8% | 18.7% | 31.7% | 62.2% | 121% | 89% |
| COc1ccc(/C=C/C(c2cc(OC)c(OC)c(OC)c2)n2cncn2)cc1 (stereo not given) | 30.8% | 45.5% | -9.62% (active) | 26.6% | 22.5% | 22% | 84.2% | 30.7% |
| COc1cc(C(=O)n2nc(N3CCOCC3)c3cc(-n4cccc4)ccc32)cc(OC)c1OC | 60.5% | 56.2% | 75.2% | 67.5% | 52.1% | 48.6% | 99.7% | 81.8% |
| O=S(=O)(NCCNc1nccc(-c2c(-c3ccc(F)c(O)c3)nc3sccn23)n1)c1ccc(F)cc1 | 35.9% | 49.5% | 4.98% (active) | 29.5% | 17.1% | 6.5% (active) | 41.8% | 25.7% |
